High-throughput results from PubChem BioAssay.
Rows were chosen to be rich in hits. Some 27% of all compounds tested hit in one or more screens of this group.
CYP2C19 inh = blocks human cytochrome P450 2C19 | AID 778 | actives 21% (n = 96,000) | inhibition, % at 5 µM | P33261 | CYP2C19 Supersomes, luciferin-H EGE luminescence, 30 min;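 active = CYP2C19 inhibition above a set limit at 5 µM in the primary screen, cut at about 50% in these data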;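 note: plate controls were negative control wells for no effect and 2.5 mM tranylcypromine positive control for full effect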
CYP2C9 inh = inhibitors of human CYP2C9; AID 777; actives 20% (n = 96,000); inhibition, % at 5 µM; CYP2C9 Supersomes, luciferin-H conversion, luminescence;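 active = blocking of liver enzyme CYP2C9 beyond about 50% at 5 µM, limit read from the data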
CYP2C19 activ = cytochrome P450 2C19 (human) activation; 96,000 tested, under 10 active; AID 1025; recombinant CYP2C19, luciferin-H EGE luminescence; hits give high values; 0 = fully inhibited enzyme, 1 = untreated enzyme; activation factor at 5 µM;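 active = activation factor of at least 2 at 5 µM in the primary screen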;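 note: 0 = wells with 2.5 mM tranylcypromine and 1 = vehicle-only wells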
Cav32 inh = blocks human Cav3.2 T-type calcium channel; O95180; Cav3.2-expressing cells, Fluo-4 calcium fluorescence FDSS; hits give low values; B-score at 10 µM; actives 4% (n = 100,000);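 active = single-dose well whose peak fluorescence ratio is a statistical outlier from its plate by either plate-standardised score or position-corrected B-score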
CYP2C9 activ = CYP2C9 (human) activation; P11712; recombinant CYP2C9, luciferin-H conversion, luminescence; hits give high values; factor 1 = untreated enzyme, 0 = blocked; activation factor at 5 µM; actives 1.4% (n = 96,000);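 active = activation factor of 2 or more for CYP2C9 at a 5 µM dose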;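 note: 0 = sulfaphenazole-blocked wells and 1 = vehicle-only wells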
* = called active by the depositor; . = no result given.

SMILES	CYP2C19 inh	CYP2C9 inh	CYP2C19 activ	Cav32 inh	CYP2C9 activ
Cc1ccc(C)c(C(=O)C(C)OC(=O)c2cccn2C)c1 (centres undefined)	9.4	20.8	0.9	.	0.8
Clc1ccccc1CN(Cc1ccco1)Cc1nnnn1C1CCCC1	.	.	.	-4.33	.
CCOc1ccc(NC(=O)Cn2nnc(-c3ccccc3NC(=O)C3CC3)n2)cc1	81.5*	35.6	0.2	0.0815	0.6
Nc1nc(CN2CCN(c3ccccc3F)CC2)nc(Nc2ccccc2)n1	41.5	77.4*	0.6	-1.15	0.2
CN=C(Nc1cc(C)nn1-c1ccccc1)c1ccccc1	81.1*	30.1	0.2	-0.0454	0.7
Cc1ccc2[nH]c(=O)c(C(c3nnnn3C3CCCC3)N(Cc3cccnc3)Cc3ccco3)cc2c1 (centres undefined)	20.9	45.3	0.8	-2.12	0.5
CC1=CC(C)(C)Nc2ccc(OC(=O)CN3C(=O)CCC3=O)cc21	-5.5	-10.7	1.1	0.0198	1.1
Cc1ccc(NC(=S)NCc2cccs2)c(C)c1	72.7*	15.7	0.3	-1.5	0.8
COc1ccc2nc(Nc3ccc4c(c3)OCO4)sc2c1	65.0*	20.6	0.3	-0.407	0.8
CC12CCC(C(=O)Nc3ccc(SC(F)F)cc3)(CC1=O)C2(C)C (centres undefined)	9.0	23.7	0.9	-0.787	0.8
CCOc1ccc(NC(=O)c2ccccc2O)cc1	.	.	.	0.112	.
C=CCSc1nnc(-c2ccccc2N=Cc2c(C)[nH]n(-c3ccccc3)c2=O)c(=O)[nH]1	47.9	99.0*	0.5	-0.793	0
Cc1nn2c(-n3ccnc3C)c3c(nc2c1-c1ccccc1)CCC3	90.2*	62.5*	0.1	0.283	0.4
COC(=O)C1=C(C)OC(N)=C(C#N)C1c1cc(OC)c(OCC(N)=O)cc1Cl (centres undefined)	-0.6	47.3	1	1.3	0.5
COc1ccccc1NC(=O)C(C)N1CCN(C/C=C/c2ccccc2)CC1 (centres undefined)	60.0*	36.8	0.4	1.76	0.6
CCn1c(SCC(=O)N2CCc3ccccc32)nnc1-c1c[nH]c2ccccc12	6.6	4.7	0.9	0.0355	1
COc1ccccc1-n1c(CNC(=O)c2ccco2)nnc1SCC(=O)Nc1nccs1	17.1	42.1	0.8	-0.0628	0.6
COc1cc(OC)cc(C(=O)N[C@H](C(=O)Nc2ccccc2N2CCOCC2)C(C)C)c1	48.1	41.6	0.5	0.0849	0.6
Nc1c(Cl)cc(-c2csc(N3CCCC3c3nc4cc(Cl)c(N5CCCCC5)cc4n3CCCO)n2)cc1Cl (centres undefined)	.	.	.	2.02	.
CCN1CCN(Cc2ccc(NC(=O)c3cc(NC(=O)c4cnnc5ccccc45)cc(OC)c3)cc2C(F)(F)F)CC1	.	.	.	0.298	.
COc1ccc(CCNc2oc(COc3ccccc3)nc2C#N)cc1	49.7	70.2*	0.5	.	0.3
OCCNc1nc(Nc2ccccc2)nc2ccccc12	.	.	.	-0.919	.
Cc1nc(P(=O)(c2ccccc2)c2ccccc2)c(N2CCOCC2)o1	-0.3	26.2	1	0.93	0.7
COc1ccccc1CC(=O)Nc1ccc(-c2nnc(-c3ccco3)o2)cc1	22.8	22.7	0.8	-0.163	0.8
N#Cc1ccc(COC(=O)c2ccc3c(=O)[nH]c(CN4CCOCC4)nc3c2)cc1	-14.0	0.3	1.1	-0.149	1
SMILES	CYP2C19 inh	CYP2C9 inh	CYP2C19 activ	Cav32 inh	CYP2C9 activ
O=C(CSc1ncccn1)Nn1cnnc1	-5.3	-0.9	1.1	0.114	1
CCCNC(=O)c1cccc(Cn2nc(C)c(Br)c2C)c1	85.2*	63.2*	0.1	-0.138	0.4
Cc1cccc(OCC(=O)Nc2cc(C)c(C)cc2O)c1	56.1*	26.3	0.4	-0.46	0.7
CC(CCc1ccco1)NC(=O)c1cc2c(-c3ccccc3F)nn(C)c2s1 (centres undefined)	78.4*	93.0*	0.2	-2.66	0.1
Cc1oc(-c2ccccc2Cl)nc1CSCC(=O)NC1CCCC1	13.4	35.2	0.9	-4.5*	0.6
O=C(O)c1ccc(COc2c(F)c(F)c(F)c(F)c2F)o1	.	.	.	1.96	.
Cc1ccc(NC(=O)CC(O)(C(F)(F)F)C(F)(F)F)cc1	58.9*	19.8	0.4	-0.207	0.8
CSc1nc(C)c(C(=O)Nc2ccccc2)c(C)c1C#N	73.0*	33.2	0.3	-0.582	0.7
O=C(NCCN1CCN(c2cccc(Cl)c2)CC1)C1CCCN(S(=O)(=O)c2cnc[nH]2)C1 (centres undefined)	-0.4	27.0	1	0.439	0.7
CCc1cccc(NC(=O)CN(C)S(=O)(=O)c2cccc3nsnc23)c1	.	.	.	-1.39	.
CCCn1c(SCC(=O)N2CCCc3ccccc32)nnc1-c1ccccn1	78.9*	-8.3	0.2	0.0367	1.1
